Bioassay records (PubChem)
GCN5L2 inh: blocks human GCN5L2 histone acetyltransferase; GCN5L2 HAT assay, ThioGlo1 CoA-SH fluorescence; Potency, µM (titrated, usually from 58.9 µM), without a hit: at the top dose activity change, negative = inhibition, most hits filed as inhibitors; 0.21% of 390,000 active; note: potency is the fitted concentration of half-maximal effect; % is set by controls: 0 for no effect and ±100 for the full control effect
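Free CoA generated was detected with ThioGlo1 (50uM) fluorescence at Ex340nm/Em540nm, read immediately and after 20 min at room temperature. Enzyme, 20 nM in HEPES pH 7.5 buffer, saw compounds 15 min before adding 75uM H3(1-25) peptide and 70uM acetyl-CoA.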
Rango release inh: inhibition of RanGTP-driven Rango-importin beta dissociation | O95149+P62826 | Biochemical FRET Rango-importin beta, RanGTP-induced dissociation | Potency, µM (series often up to 46.1 µM), inactives show at the highest dose activity change, negative = inhibition | 0.071% of 340,000 active | AID 540253; calls by dose curve; note: potency is the fitted concentration of half-maximal effect; % of control where 0% means no effect; nearly all actives have a fitted effect of over 45% in size
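FRET read at 45 min, room temperature: inhibitors block the CFP/YFP signal rise when RanGTP (0.6 uM Ran, 2 mM GTP, 0.2 uM RCC1) frees Rango (0.1 uM) from importin beta (0.25 uM). Pre-read after 5 min compound exposure flags interference.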
PLK1 PBD inh: inhibitors of human PLK1 polo-box domain binding | Plk1 PBD binding of FITC phosphopeptide, fluorescence polarization | 2.8% of 360,000 active | Potency, µM, without a hit: max response, negative = inhibition, most hits filed as inhibitors | P53350; note: potency is the fitted concentration of half-maximal effect; series mostly up to about 57 µM; % is set by controls: 0 for no effect and ±100 for the full control effect; nearly all actives have a fitted effect of over 65% in size
VDR inhibitor: vitamin D3 receptor (human) inhibition; VDR-SRC2-3 peptide fluorescence polarization, 2 h; Potency, µM, inactives show max response, negative = inhibition, hits mostly inhibitors; 0.93% of 400,000 active; note: potency is the fitted concentration of half-maximal effect; % is set by controls: 0 for no effect and ±100 for the full control effect
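Fluorescence polarization assay measuring small-molecule disruption of VDR binding to the coregulator peptide SRC2-3. Compounds were pin-transferred (23 nl) into the reagent mix and incubated 2 h at room temperature before reading.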
Rango-impB inh: Rango-importin beta binding inhibition. Q14974. Rango CFP/YFP FRET sensor + importin beta, 45 min. Potency, µM (doses to about 92.2 µM), without a hit: top-dose inhibition of complex formation. 0.031% of 340,000 active. AID 540263; calls by dose curve;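 note: potency is the fitted concentration of half-maximal effect; 0% = DMSO wells and 100% = buffer wells lacking importin beta; nearly all actives have a fitted effect of over 15% in size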
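Inhibition scored from the CFP 486 nm/YFP 530 nm FRET ratio 45 min after adding 0.125 microM importin beta to 50 nM Rango biosensor preincubated 5 min with compound (room temperature, PBS with DTT, Tween-20, BSA). No-importin wells as positive control.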
PI5P4K alpha inh: PI5P4K alpha (human) kinase inhibition | P48426 | AID 652105 | max response, % | 1.2% of 330,000 active | PI5P4Kalpha enzyme, ADP-Glo luminescence, 60 min; active compounds read low; active = max response of -50% or lower; inconclusive = between -30% and -50%; inactive = -30% or higher; note: value at the top dose of about 77 µM; % is set by controls: 0 for no effect and ±100 for the full control effect
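ADP-Glo luminescence end-point read after a 60 min room-temperature kinase reaction of PI5P4Kalpha plus substrate, initiated with ATP at 5 microM final. Buffer: 0.038 M HEPES pH 7.4, EGTA, 0.1% CHAPS, 5% DMSO.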
* = called active by the depositor; ? = inconclusive; / = no result given; [ ] = another dose, or the depositor's remark. This is a sample that favours compounds with a hit; in the whole collection about 3.6% have one here. Unless noted, calls come from the whole dose curve; as a rule, active = well fitted curve in the direction sought with a large enough effect; inconclusive = small, poorly fitted or top-dose-only effect, or another doubt; inactive = no such curve, though single readings can be large; an effect the other way counts as inactive or inconclusive.

SMILES | GCN5L2 inh | Rango release inh | PLK1 PBD inh | VDR inhibitor | Rango-impB inh | PI5P4K alpha inh
COc1ccc(N=C2C(=S)N(c3ccc(OC)cc3)C(=NS(=O)(=O)c3ccccc3)N2c2ccccc2)cc1 | / | 0% | 3µM* | ? | 2% | ?
Cc1cccc(N2CCN(c3nc4ccc(C(=O)c5ccccc5)cc4n4cnnc34)CC2C)c1 (stereo not drawn) | -3% | / | / | -6% | / | /
CSc1ccc(/C=N/n2c(COc3ccccc3)n[nH]c2=S)cc1 | ? | -4% | 34µM* | 2% | 0% | -2
CCOc1ccc(C(=O)N/N=C/c2ccc(-c3ccc(S(=O)(=O)Nc4ncccn4)cc3)o2)cc1 | -10% | -12% | -21% | -3% | ? | /
c1ccc(-c2cccc(N3CC4(CCNCC4)C3)c2)cc1 | -9% | / | / | ? | / | /
COc1ccc(/C=N/NC(=O)c2nonc2N)cc1OC | -2% | -2% | -2% | -13% | 0% | 7
COc1cccc(OC)c1C(=O)OCC(=O)N(C)c1ccccc1 | -7% | -1% | 27µM* | ? | -2% | -9
COc1cc(/C=C2/CCCC(C(=O)C(F)(F)F)=C2O)ccc1O | -7% | ? | -6% | -3% | ? | -12
COc1ccc(CCn2c(-c3ccc(C(C)(C)C)cc3)n[nH]c2=S)cc1OC | -1% | 0% | 38µM* | -1% | 0% | -3
CCc1c(C)c2cc(Cl)c(O)c(CN(CC)CC)c2oc1=O | -29% | ? | -9% | 8% | ? | /
O=c1nc(SCc2c(F)cccc2Cl)nc(-c2ccccc2)[nH]1 | 21% | 1% | 27µM* | -4% | -2% | -5
CC(=O)Nc1ccc(SC[C@H](CC(C)C)N2CCN(CC(C)C)CCC2=O)cc1 | -14% | 28% | 27µM* | -23% | -1% | -3
CN(Cc1ccco1)c1ncncc1-c1ccccc1Cl | -19% | / | / | 28µM* | / | /
Cn1c(COc2ccccc2)nnc1SCC(=O)Nc1ccc2c(c1)OCO2 | -2% | 0% | -4% | 0% | 0% | /
COc1ccc(Cl)cc1-c1ccc(C(=O)O)o1 | -9%[88.6 µM] | / | / | 112µM* | / | /
COc1ccc(N2CC(O)=C(c3n(C)c4ccccc4[n+]3C)C2=N)cc1 | -6% | 9% | 27µM* | 4% | -2% | -19
Cc1nn(C(=O)c2cccc(F)c2)c(C)c1S(=O)(=O)N1CCCCCC1 | -6% | / | / | -1% | / | /
COc1cccc2c1C(=O)c1c(O)c3c(c(O)c1C2=O)CC(O)(C(C)=O)CC3OC1CC(O)C(O)C(C)O1 (stereo not drawn) | / | ? | 9.5µM* | -12% | 19% | -12
Cc1csc(N/N=C/c2ccc(O)c([N+](=O)[O-])c2)n1 | -10%[0.501 µM] | -1% | ? | -15% | -3% | -75*
O=C(CC1SC(=O)N(c2ccccc2)C1=O)Nc1cccc2ccccc12 (stereo not drawn) | -27% | 6% | 11µM* | 45µM* | 1% | ?
COc1cccc(C2C(C(=O)Nc3ccccc3)=C(C)Nc3nnnn32)c1OC (stereo not drawn) | 1% | / | / | -14% | / | /
CCOc1ccccc1NC(=O)CCc1c(C)nc2c(c(C)nn2-c2ccccc2)c1C | -9% | / | / | 1% | / | /
CSc1nc(C)c(C(=O)C[n+]2ccccc2C)cc1C#N | -2% | 0% | 15µM* | -16% | 4% | -22
N#C/C(=C\c1ccc(-c2ccc(C(=O)O)cc2)o1)C(=O)Nc1ccccc1C(=O)O | -12% | / | / | -9% | / | /
N#CC1=C(N)N(c2ccc(F)cc2)C2=C(C1c1ccc(O)cc1)S(=O)(=O)CC2 (stereo not drawn) | -21% | -19% | 15µM* | 4% | ? | ?
CC[C@H](C)[C@H](NC(=O)[C@H](CCC(=O)O)NC(=O)CNC(=O)[C@@H](NC(=O)[C@H](CCC(=O)O)NC(=O)[C@H](CCC(=O)O)NC(=O)[C@H](CC(C)C)NC(=O)CNC(=O)[C@@H]1CCCN1C(=O)[C@H](CCC(=O)O)NC(=O)[C@@H](N)[C@@H](C)O)C(C)C)C(=O)N[C@@H](CCC(=O)O)C(=O)N[C@@H](CCC(N)=O)C(=O)N[C@@H](CCCCN)C(=O)N[C@@H](CCC(N)=O)C(=O)N[C@@H](CC(C)C)C(=O)N[C@@H](CCC(N)=O)C(=O)O | 0% | / | / | -6% | / | /
CCNC(=O)/C=C/c1cccc(Br)c1 | -4% | / | / | -11% | / | /
Cc1ccc(/C=C/c2nc3ccccc3[nH]2)o1 | -14% | -17% | 27µM* | -7% | ? | -66*
Oc1nc(Nc2cccc(Cl)c2)sc1/C=C1\C=Nc2ccccc21 | -7% | ? | -20% | 0% | ? | -62*
